# Bioassay records: PubChem BioAssay, NMMLSC
# RGS7-Gao – regulators of human RGS7-Galphao interaction; Multiplexed bead flow cytometry, RGS7-Galphao binding; actives lie on both sides; 220,000 compounds, 0.35% hits; binding response (% of control), % at 10 µM; in the data active = binding response below about 49% or above about 150%; inconclusive = no clear call, values can overlap the other calls; inactive = in between;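 also: fluorescent Galphao held in activated GDP-AlF4 state binding bead-coupled RGS7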
# Target sequence (P09471 whole entry, looked up): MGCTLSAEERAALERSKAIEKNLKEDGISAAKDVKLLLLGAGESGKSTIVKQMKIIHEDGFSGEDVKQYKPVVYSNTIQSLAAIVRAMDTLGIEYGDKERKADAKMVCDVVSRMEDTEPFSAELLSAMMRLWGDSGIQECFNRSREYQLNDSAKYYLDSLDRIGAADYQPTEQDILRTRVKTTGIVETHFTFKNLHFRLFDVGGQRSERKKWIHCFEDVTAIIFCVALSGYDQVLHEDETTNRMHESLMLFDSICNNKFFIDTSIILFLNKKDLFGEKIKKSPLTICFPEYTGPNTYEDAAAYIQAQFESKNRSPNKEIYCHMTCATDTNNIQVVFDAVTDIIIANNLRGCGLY
# Avidin fluor – avidin bead compound fluorescence profile; Avidin beads, compound fluorescence 488/530 nm, flow cytometry; hits give high values; fluorescence (KMESF) at 10 µM; 220,000 compounds, 0.38% hits; in the data active = fluorescence above about 47
# RGS8-Gao – regulators of human RGS8-Galphao interaction | 220,000 compounds, 0.34% hits | multiplexed bead flow cytometry, RGS8-Galphao binding; actives lie on both sides | response (percent of control binding), % at 10 µM; in the data active = response below about 60% or above about 140%; inactive = in between;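 also: Galphao activated as the GDP aluminium fluoride complex binding bead-coupled RGS8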
# RGS16-Gao HTS – modulates binding between human RGS16 and Galphao; O15492+P09471; bead-based flow cytometry RGS16-Galphao binding, fluorescence; actives lie on both sides; binding response (% of control), % at 10 µM; 220,000 compounds, 0.38% hits; AID 1441;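 also: Galphao activated by GDP with aluminum fluoride before binding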
# Target sequence (O15492 whole entry, looked up): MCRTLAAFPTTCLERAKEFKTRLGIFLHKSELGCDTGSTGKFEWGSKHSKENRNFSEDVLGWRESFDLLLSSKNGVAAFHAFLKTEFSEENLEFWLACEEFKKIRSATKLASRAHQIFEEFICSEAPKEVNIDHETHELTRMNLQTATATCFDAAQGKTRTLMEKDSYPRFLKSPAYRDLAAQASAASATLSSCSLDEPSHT
# Target sequence (P09471 whole entry, looked up): as the sequence (P09471 whole entry, looked up) above
# GSH fluor – compound fluoresces at 488/530 nm on GSH beads | GSH beads flow cytometry, compound fluorescence 488/530 nm; hits give high values | fluorescence (KMESF) at 10 µM | 190,000 compounds, 0.25% hits | AID 1776; in the data active = fluorescence above about 89;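 also: glutathione beads carrying GST-tagged Bcl family fusion proteins plus one bare bead set; values are compound well signal with DMSO vehicle wells as background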
# RGS4-Gao reg – human RGS4-Galphao interaction regulation | Multiplexed bead flow cytometry, RGS4-Galphao binding; actives lie on both sides | binding response (% of control), % at 10 µM | 220,000 compounds, 0.33% hits | AID 1415; in the data active = binding response below about 49% or above about 150%; inactive = in between;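 also: fluorescent Galphao activated with aluminum fluoride binding bead-coupled RGS4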
# RGS4-Gao HTS – regulators of human RGS4-Galphao interaction. RGS4–Galpha-o binding response, % at 10 µM. shares compounds with RGS16-Gao HTS. 1,600 compounds, 99% hits. multiplexed bead flow cytometry, RGS–Galpha-o binding;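 also: fluorescently labeled Galpha-o bound to GDP with aluminium fluoride binding biotinylated RGS beads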
# Biotin-avidin – biotin-avidin bead binding disruption counter-screen. shares compounds with RGS16-Gao HTS. streptavidin beads, fluorescein-biotin binding, flow cytometry. inhibition, % at 10 µM. 1,700 tested, under 10 active;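 active = inhibition above 50%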;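 also: median green fluorescence of gated singlet beads compared with DMSO control wells; 0% = DMSO wells and 100% = complete loss of bead fluorescence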
# RGS8-Gao confirm – confirmation of regulators of human RGS8-Galphao interaction; shares compounds with RGS16-Gao HTS; bead-based flow cytometry RGS8-Galphao binding, fluorescence; actives lie on both sides; binding response (% of control), % at 10 µM; 1,700 compounds, 3% hits; AID 1836; in the data active = binding response below about 72% or above about 130%; inactive = in between;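 also: Galphao activated as GDP AlF4 complex before binding bead RGS8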
# RGS7-Gao single – confirmation of regulators of human RGS7-Galphao interaction | shares compounds with RGS16-Gao HTS | 1,700 compounds, 7.8% hits | AID 1837 | response (percent of control binding), % at 10 µM | bead-based flow cytometry RGS7-Galphao binding; actives lie on both sides; in the data active = response below about 75% or above about 130%; inactive = in between;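 also: fluorescent Galphao activated with GDP and aluminum fluoride binding bead-coupled RGS7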
# RGS16-Gao conf – confirmation of regulators of human RGS16-Galphao interaction. bead-based flow cytometry, RGS16-Galphao binding; actives lie on both sides. 1,700 compounds, 4% hits. response (% of control binding), % at 10 µM. AID 1838. shares compounds with RGS16-Gao HTS; in the data active = response below about 74% or above about 130%; inactive = in between;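 also: Galphao activated as the GDP aluminium fluoride complex binding bead-coupled RGS16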
# RGS4-Gao single – RGS4-Galphao interaction regulation, single point confirmation | shares compounds with RGS16-Gao HTS | RGS4-Galphao binding, multiplexed bead flow cytometry; actives lie on both sides | binding response (% of control), % at 10 µM | 1,700 compounds, 4% hits | AID 1840; in the data active = binding response below about 74% or above about 130%; inactive = in between
# RGS19-Gao single – RGS19-Galphao interaction regulation, single point confirmation; shares compounds with RGS16-Gao HTS; bead-based flow cytometry RGS19-Galphao binding; actives lie on both sides; response (percent of control binding), % at 10 µM; 1,700 compounds, 5% hits; AID 1841; in the data active = response below about 50% or above about 160%; inactive = in between;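 also: 100% = no compound control and 0% = blank background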
# The depositor's hits bear a star; i = inactive; ? = inconclusive; nt = no result shown; [ ] = remark or other dose. Hits are enriched below; roughly 1.2% of the tested compounds scored in any of these assays. Unless noted, no rule for the calls is given here.
SMILES,RGS7-Gao,Avidin fluor,RGS8-Gao,RGS16-Gao HTS,GSH fluor,RGS4-Gao reg,Biotin-avidin,RGS8-Gao confirm,RGS7-Gao single,RGS16-Gao conf,RGS4-Gao single,RGS19-Gao single,others
COC(C(=O)Nc1ccc(S(=O)(=O)Nc2c(C)cccc2C)cc1)c1ccccc1 (stereo not drawn),102,14,100,106,14,102,nt,nt,nt,nt,nt,nt,
NNC(=O)c1csc(CS(=O)(=O)c2ccc(Cl)cc2)n1,?,12,86,101,nt,111,0,109,116,111,111,97,
N#Cc1cc(C(=O)c2ccccc2O)cn(-c2nccs2)c1=O,66,5,58*,22,18,57,1,106,104,105,102,115,RGS4-Gao HTS=57*
Cc1[nH]nc(S(=O)CC(=O)O)c1[N+](=O)[O-] (stereo not drawn),104,16,100,98,11,100,nt,nt,nt,nt,nt,nt,
Cc1cc(C)c2c(N)c(C(=O)NNC(=O)c3ccccc3)sc2n1,103,9,105,109,19,103,nt,nt,nt,nt,nt,nt,
O=C(NCc1ccco1)c1ccc(Br)c(S(=O)(=O)N2CCCCC2)c1,90,17,94,72,8,96,nt,nt,nt,nt,nt,nt,
COc1ccc(NC(=O)Nc2cc(C)ccc2OC(F)F)c(OC)c1,nt,nt,nt,nt,33,nt,0,81,72*,80,78,71,
CC(=O)c1c(C)[nH]c(C(=O)OCC(=O)N2c3ccccc3NC(=O)C2(C)C)c1C,98,12,97,92,11,101,nt,nt,nt,nt,nt,nt,
COc1ccc(NC(=O)C(C)NS(=O)(=O)c2ccc(NC(C)=O)cc2)cc1Cl (stereo not drawn),96,32,102,103,28,103,nt,nt,nt,nt,nt,nt,
Nc1c(C(=O)NCc2ccco2)nnn1-c1ccccc1,104,10,105,107,34,104,nt,nt,nt,nt,nt,nt,
c1ccc(N(c2ccccc2)c2nc(-n3ccnc3)nc(-n3ccnc3)n2)cc1,nt,nt,nt,nt,43,nt,0,101,101,102,101,113,
O=c1[nH]c(-c2ccccn2)nc2ccccc12,100,6,98,96,62,97,nt,nt,nt,nt,nt,nt,
Cc1cccc(C)c1-n1cccc1/C=C1/C(=N)N2C(=NC1=O)SN=C2S(C)(=O)=O,103,9,104,99,12,104,nt,nt,nt,nt,nt,nt,
O=C(COC(=O)c1ccco1)NCc1ccc2c(c1)OCO2,?,2,41*,30,nt,34*,0,112,115,110,112,98,
Cn1cc([N+](=O)[O-])c(C(=O)NNC(=O)c2ccc([N+](=O)[O-])cc2)n1,105,26,106,111,10,104,nt,nt,nt,nt,nt,nt,
CCc1cccc(NC(=O)Cn2c3[n+](c4ccc(C(F)(F)F)cc42)CCCCC3)c1,126,4,147*[activator],238*[activator],9,128,-1,106,108,105,108,113,RGS4-Gao HTS=128*
CCOC(=O)c1c(NC(=O)Cn2cnc([N+](=O)[O-])n2)sc2c1CCCC2,103,9,99,91,11,98,nt,nt,nt,nt,nt,nt,
COc1ccc(C(=O)Nc2ccccc2C(=O)N(Cc2ccco2)C(C(N)=O)C(C)C)cc1 (stereo not drawn),140,104*,144*[activator],333,12,225*[activator],1,96,79,92,83,104,
NS(=O)(=O)c1ccc(NC(=O)N[C@@H](Cc2ccccc2)C(=O)O)cc1,102,6,103,101,61,102,nt,nt,nt,nt,nt,nt,
COc1ccccc1N(C(=O)c1snc(C(N)=O)c1N)C(C(=O)NCCC(C)C)c1ccco1 (stereo not drawn),100,36,103,107,12,105,nt,nt,nt,nt,nt,nt,
O=C(COC(=O)c1ccc2c(c1)OCO2)NCc1ccc2c(c1)OCO2,113,7,103,126,14,124,nt,nt,nt,nt,nt,nt,
Cn1ccnc1SCC(=O)n1c2c(c3ccccc31)CCCC2,60,1,55*,16,9,60,0,100,94,101,96,97,RGS4-Gao HTS=60*
O=C(NCC1OCCc2ccccc21)c1ccc(NC(=O)c2ccc(Cl)cc2Cl)cc1 (stereo not drawn),329*[activator],190*,143*[activator],445*[activator],17,315*[activator],4,98,95,90,94,73,
CCCCNC(=O)c1cnc2n(c1=O)CCS2,103,29,101,99,23,102,nt,nt,nt,nt,nt,nt,
COc1cc2c(cc1NC(=O)c1cccc(Br)c1)CCCC2,98,15,99,99,11,99,nt,nt,nt,nt,nt,nt,
SMILES,RGS7-Gao,Avidin fluor,RGS8-Gao,RGS16-Gao HTS,GSH fluor,RGS4-Gao reg,Biotin-avidin,RGS8-Gao confirm,RGS7-Gao single,RGS16-Gao conf,RGS4-Gao single,RGS19-Gao single,others
CC1=NN(C(=O)CSCc2ccccc2)C(O)(c2ccc(F)cc2)C1 (stereo not drawn),?,9,100,99,15,100,nt,nt,nt,nt,nt,nt,
O=C(NCc1ccccc1Cl)NCc1ccccc1Cl,?,2,62,46,nt,43*,-1,103,103,107,99,109,
C=CCn1c(Cc2c[nH]c3ccccc23)nnc1SCC(=O)NCc1ccccc1,42*,5,54*,38,26,47*,-1,101,103,100,103,106,
COc1ccc(CCNC(=O)c2ccc(=O)[nH]n2)cc1OC,103,7,100,106,41,104,nt,nt,nt,nt,nt,nt,
C/C(=N\NC(=O)Cc1cccn1C)c1cccc2ccccc12,76,5,77,76,16,91,nt,nt,nt,nt,nt,nt,
CS(=O)(=O)N(CCc1ccccc1)CC(=O)NCc1ccc2c(c1)OCO2,13*,0,14*,3.7*,42,11*,0,93,88,90,90,90,
CC(=O)Nc1ccc2c(c1)c1ccccc1n2C(C)=O,101,2,102,107,4,101,nt,nt,nt,nt,nt,nt,
O=C(Nn1c(SCc2ccc(F)cc2)nc2ccsc2c1=O)c1ccccc1,94,2,78,42,10,90,nt,nt,nt,nt,nt,nt,
CCCCc1ccc(NC(=O)CN2NS(=O)(=O)c3ccccc3C2=O)cc1,88,5,81,-6.9*,12,87,nt,nt,nt,nt,nt,nt,RGS4-Gao HTS=87*
